Y pestis TopoI: blocks Yersinia pestis topoisomerase I activity; Y. pestis Topo-I cleavage product accumulation, plate reader; actives 0.064% (n = 360,000); activity, % at 10 µM; in the data active = activity above about 50%, passing the limit was not always enough
BJeLR lethal: kills HRASV12-expressing BJeLR cells; BJeLR (HRASV12) viability, CellTiter-Glo ATP luminescence, 48 h; inhibition, % (no concentration beside the values); actives 0.17% (n = 300,000); AID 1554; in the data active = inhibition above about 50%
RecA splice inh: inhibitors of M. tuberculosis RecA intein splicing | AID 2221 | P9WHJ3 | cell-free RecA intein splicing, fluorescence | inhibition, % (no concentration beside the values) | actives 0.75% (n = 290,000); in the data active = inhibition above about 30%;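 also: 0% = vehicle wells and 100% = reference inhibitor control wells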
Target sequence (P9WHJ3 whole entry, looked up, canonical isoform): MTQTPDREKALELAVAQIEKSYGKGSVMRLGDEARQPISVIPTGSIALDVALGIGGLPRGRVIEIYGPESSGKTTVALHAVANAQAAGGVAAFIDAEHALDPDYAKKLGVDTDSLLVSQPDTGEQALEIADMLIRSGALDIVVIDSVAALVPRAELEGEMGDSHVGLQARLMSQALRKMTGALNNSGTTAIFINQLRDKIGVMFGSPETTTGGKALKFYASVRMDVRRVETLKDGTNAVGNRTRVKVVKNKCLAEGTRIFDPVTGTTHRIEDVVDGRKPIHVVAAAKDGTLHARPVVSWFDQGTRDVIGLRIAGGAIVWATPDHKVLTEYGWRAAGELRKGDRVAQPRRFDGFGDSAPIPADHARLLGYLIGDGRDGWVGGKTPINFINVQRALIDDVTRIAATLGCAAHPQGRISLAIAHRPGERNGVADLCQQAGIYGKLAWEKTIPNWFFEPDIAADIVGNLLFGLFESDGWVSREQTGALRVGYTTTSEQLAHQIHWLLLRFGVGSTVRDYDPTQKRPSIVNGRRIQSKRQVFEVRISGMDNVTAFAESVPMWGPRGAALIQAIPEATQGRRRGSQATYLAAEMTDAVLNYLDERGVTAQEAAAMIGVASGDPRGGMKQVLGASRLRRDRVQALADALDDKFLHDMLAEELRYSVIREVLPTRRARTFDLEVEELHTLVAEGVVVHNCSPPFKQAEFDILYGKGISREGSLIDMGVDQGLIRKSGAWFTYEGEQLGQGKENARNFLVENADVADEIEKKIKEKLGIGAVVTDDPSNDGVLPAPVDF
CCHF vOTU inh-1: blocks the CCHF virus ovarian tumor domain protease; CCHFV vOTU protease, Pep-AMC fluorescence; inhibition, % at 11.5 µM; actives 0.55% (n = 370,000); also: 0% = vehicle wells with enzyme and 100% = no enzyme wells
Mtb bLac sens: beta-lactam sensitization of Mtb H37Rv; M. tuberculosis H37Rv growth with meropenem, percent inhibition; inhibition, % at 25 µM; actives 0.27% (n = 330,000); call rule not given here;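 also: growth measured after seven days incubation then overnight dye step; 0% = bacteria only wells and 100% = bacteria with antibiotic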
Mtb BioA inh: BioA (M. tuberculosis) enzyme inhibition; AID 602481; purified M. tuberculosis BioA enzyme, plate reader; inhibition, % at 9.99 µM; actives 0.096% (n = 360,000); in the data active = inhibition above about 40%
CCHF vOTU inh-2: CCHFV vOTU protease inhibition, confirmation. shares compounds with CCHF vOTU inh-1. Recombinant CCHFV vOTU, Pep-AMC fluorescence. inhibition, % at 11.5 µM. actives 17% (n = 1,900). AID 686976
Starred values were filed as active, the others as inactive. The list is not random: actives were taken first. Their share in the collection is about 1.1%. Rule as the data show it, unless noted: active = inhibition above about 30%; inactive = the rest.

Results for Cc1ccccc1S(=O)(=O)N1[C@@H](c2ccc(Cl)cc2)C(C(=O)O)=CC[C@H]1c1ccc(Cl)cc1 ?
Y pestis TopoI: 10.7; CCHF vOTU inh-1: 31.8*; Mtb bLac sens: 4.8; Mtb BioA inh: 5.9; CCHF vOTU inh-2: 6.8

What do the screens show for `Cc1ccc([C@H]2C(C(=O)O)=CC[C@@H](c3ccc(Cl)cc3)N2S(=O)(=O)c2ccccc2C)cc1`?
Y pestis TopoI: 15.2; Mtb bLac sens: 6.4; Mtb BioA inh: 4.9

How did CCn1cc(C(=O)NC(C)C23CC4CC(CC(C4)C2)C3)cn1 (stereo unspecified) do in these assays?
Y pestis TopoI: -2.8; BJeLR lethal: -0.3; RecA splice inh: 0.1; CCHF vOTU inh-1: -0.1; Mtb bLac sens: 4.1; Mtb BioA inh: -1.0

What do the screens show for `C[C@H](CO)N1C[C@H](C)[C@@H](CN(C)C(=O)CCC(F)(F)F)OCCCC[C@H](C)Oc2ccc(NC(=O)NC3CCCCC3)cc2C1=O`?
Mtb BioA inh: -0.7

What do the screens show for `O=C(CN1C(=O)N/C(=C\c2ccccc2OCc2ccc(C(=O)O)cc2)C1=O)Nc1ccc(F)cc1`?
Y pestis TopoI: 6.3; BJeLR lethal: 1.9; RecA splice inh: 2.3; CCHF vOTU inh-1: 31.7*; Mtb bLac sens: 4.1; Mtb BioA inh: 0.1; CCHF vOTU inh-2: -12.1

Results for Cc1ccc(C(=O)c2c(C)oc3c2C(=O)C(=O)c2ccccc2-3)cc1 ?
Y pestis TopoI: -2.8; BJeLR lethal: -4.5; RecA splice inh: -1.0; Mtb bLac sens: 36.2

Results for O=C(c1ccc(Br)o1)N1CCC(c2nc3ccccc3[nH]2)CC1 ?
Y pestis TopoI: -2.4; BJeLR lethal: -0.3; RecA splice inh: 0.9; CCHF vOTU inh-1: 34.3*; Mtb bLac sens: -3.6; CCHF vOTU inh-2: -26.5

How did COc1ccccc1NS(=O)(=O)c1cccc(-n2c(O)c(C=Nc3ccccc3C(=O)O)c3ccccc3c2=O)c1 do in these assays?
Y pestis TopoI: -1.0; BJeLR lethal: -0.2; RecA splice inh: 18.9; CCHF vOTU inh-1: 38.2*; Mtb bLac sens: -4.5; Mtb BioA inh: -1.8; CCHF vOTU inh-2: 37.5*

Results for COc1ccc(S(=O)(=O)Nc2ccccc2)cc1 ?
Y pestis TopoI: -0.6; BJeLR lethal: -2.5; RecA splice inh: 1.9; CCHF vOTU inh-1: -9.4; Mtb bLac sens: -2.7

How did CCCCC[C@H](C)N1C[C@H](COCc2ccccc2)Oc2cc(N3CC[C@@H](N(C)C)C3)ccc2S1(=O)=O do in these assays?
CCHF vOTU inh-1: 36.7*; CCHF vOTU inh-2: 3.2

Results for Cn1c(=O)c2c(ncn2CC(=O)OCC(=O)c2ccc(Br)cc2)n(C)c1=O ?
Y pestis TopoI: 2.6; CCHF vOTU inh-1: 32.3*; Mtb BioA inh: 0.5; CCHF vOTU inh-2: -6.1

How did O=C(C[C@H]1C=C[C@@H](NC(=O)Nc2ccc(F)cc2)[C@H](CO)O1)NCc1ccccn1 do in these assays?
Mtb BioA inh: 6.2

What do the screens show for `O=C1C=CC(=O)c2c(O)c(N3CCN(CCOCCO)CC3)c(Br)c(O)c21`?
Y pestis TopoI: -23.8; CCHF vOTU inh-1: 111.1*; CCHF vOTU inh-2: 103.6*

Results for O=C(NCc1ccc(Cl)c(Cl)c1)c1cc(C2CCCCN2C(=O)C2CCCCC2)on1 (stereo unspecified) ?
Y pestis TopoI: 7.4; CCHF vOTU inh-1: 30.8*; Mtb BioA inh: 0.4; CCHF vOTU inh-2: 4.8

How did CCN1CCN(C2=C(NS(=O)(=O)c3ccc(NC(C)=O)cc3)C(=O)c3ccccc3C2=O)CC1 do in these assays?
Y pestis TopoI: -12.7; BJeLR lethal: -6.1; RecA splice inh: 2.3; CCHF vOTU inh-1: 58.3*; Mtb bLac sens: 3.0; Mtb BioA inh: 0.6; CCHF vOTU inh-2: 22.1

What do the screens show for `C[C@@H]1CN([C@@H](C)CO)C(=O)Cc2cc(NC(=O)Cn3cnnn3)ccc2O[C@H]1CN(C)Cc1ccc(Cl)c(Cl)c1`?
Mtb BioA inh: 6.3

What do the screens show for `CCOC(=O)Cc1csc(NC(=O)CC)n1`?
Y pestis TopoI: 8.7; BJeLR lethal: 3.2; RecA splice inh: 0.9; CCHF vOTU inh-1: 8.2; Mtb bLac sens: -0.5; Mtb BioA inh: 0.5

How did CC(=O)N(Cc1c(C)nn(-c2ccccc2)c1Cl)c1ccc(Cl)cc1 do in these assays?
Y pestis TopoI: 3.7; BJeLR lethal: -2.5; RecA splice inh: 5.8; CCHF vOTU inh-1: 4.1; Mtb bLac sens: 12.3; Mtb BioA inh: 7.0

What do the screens show for `Cc1ccsc1C1C(C#N)=C(N)Oc2n[nH]c(C)c21` (stereo unspecified)?
Y pestis TopoI: -0.3; BJeLR lethal: -10.3; RecA splice inh: 15.4; CCHF vOTU inh-1: 6.9; Mtb bLac sens: -2.8; Mtb BioA inh: 1.1

What do the screens show for `COc1ccccc1CNC(=O)C1CCC(CNc2c(N3CCC(C)CC3)c(=O)c2=O)CC1` (stereo unspecified)?
Y pestis TopoI: 16.1; BJeLR lethal: 12.0; RecA splice inh: -0.9; CCHF vOTU inh-1: 31.4*; Mtb bLac sens: -0.5; Mtb BioA inh: 0.0; CCHF vOTU inh-2: -6.5

What do the screens show for `CCN(CC(=O)Nc1ccccc1C(F)(F)F)CC(=O)c1[nH]c(C)c(C(C)=O)c1C`?
Y pestis TopoI: 10.1; CCHF vOTU inh-1: 38.1*; Mtb BioA inh: 2.7; CCHF vOTU inh-2: -16.6

How did CC(C)CC(COCc1cccc(C(F)(F)F)c1)N1CCN(C(=O)c2cccc(C(F)(F)F)c2)CCC1=O (stereo unspecified) do in these assays?
Y pestis TopoI: 30.7; BJeLR lethal: -0.5; RecA splice inh: 2.5; CCHF vOTU inh-1: 30.2*; Mtb bLac sens: -6.4; Mtb BioA inh: 0.1; CCHF vOTU inh-2: 25.9

What do the screens show for `O=C(/C(C=Nc1ccc(F)cc1)=C(/O)c1ccco1)C(F)(F)F`?
Y pestis TopoI: -1.0; BJeLR lethal: -5.0; RecA splice inh: -0.9; CCHF vOTU inh-1: 32.7*; Mtb bLac sens: -3.8; CCHF vOTU inh-2: -6.2

Results for CCCN1C(=O)C(NC(C)=O)c2ccccc21 (stereo unspecified) ?
Y pestis TopoI: 6.9; BJeLR lethal: -4.8; RecA splice inh: -1.2; CCHF vOTU inh-1: 12.2; Mtb bLac sens: 1.6; Mtb BioA inh: -0.6

What do the screens show for `CC(=O)Nc1cc(-c2cccc(NS(C)(=O)=O)c2)cn2c(-c3cccc(C(F)(F)F)c3)cnc12`?
Y pestis TopoI: 38.9; CCHF vOTU inh-1: 7.4; Mtb BioA inh: -0.1

How did Cc1c(OCC(=O)NCc2ccccn2)ccc2c3c(c(=O)oc12)CCCC3 do in these assays?
Y pestis TopoI: 4.6; BJeLR lethal: -0.8; RecA splice inh: -3.1; CCHF vOTU inh-1: 6.9; Mtb bLac sens: 99.1; Mtb BioA inh: -1.6

What do the screens show for `CO[C@H]1CN(C)C(=O)c2ccc(NC(=O)c3cccc(Oc4ccccc4)c3)cc2OC[C@@H](C)NC[C@@H]1C`?
Mtb BioA inh: 0.2

High-throughput results: PubChem BioAssay, several laboratories
